The campaign covered roughly 360,000 compounds. About 1,700 (0.47%) were called active. Roughly 2% stayed inconclusive and do not appear here. The list comes from a sample in which actives are over-represented; it also holds similar structures and randomly drawn compounds. Unmarked numbers belong to inactive results. Calls come from the whole dose curve; as a rule, active = well fitted inhibition curve with a large enough effect; inconclusive = small, poorly fitted or top-dose-only effect; inactive = no such curve, though single readings can be large or run the other way.
The compounds below were run against Bifunctional 3'-5' exonuclease/ATP-dependent helicase WRN (Homo sapiens) (UniProt Q14191) (assay: qHTS for Inhibitors of WRN Helicase). Settings: WRN helicase unwinding, fluorescent forked duplex, kinetic; series mostly up to 114 µM; activity change, negative = inhibition: at the top concentration.
Chain of Bifunctional 3'-5' exonuclease/ATP-dependent helicase WRN (Homo sapiens) (Q14191 whole entry, looked up): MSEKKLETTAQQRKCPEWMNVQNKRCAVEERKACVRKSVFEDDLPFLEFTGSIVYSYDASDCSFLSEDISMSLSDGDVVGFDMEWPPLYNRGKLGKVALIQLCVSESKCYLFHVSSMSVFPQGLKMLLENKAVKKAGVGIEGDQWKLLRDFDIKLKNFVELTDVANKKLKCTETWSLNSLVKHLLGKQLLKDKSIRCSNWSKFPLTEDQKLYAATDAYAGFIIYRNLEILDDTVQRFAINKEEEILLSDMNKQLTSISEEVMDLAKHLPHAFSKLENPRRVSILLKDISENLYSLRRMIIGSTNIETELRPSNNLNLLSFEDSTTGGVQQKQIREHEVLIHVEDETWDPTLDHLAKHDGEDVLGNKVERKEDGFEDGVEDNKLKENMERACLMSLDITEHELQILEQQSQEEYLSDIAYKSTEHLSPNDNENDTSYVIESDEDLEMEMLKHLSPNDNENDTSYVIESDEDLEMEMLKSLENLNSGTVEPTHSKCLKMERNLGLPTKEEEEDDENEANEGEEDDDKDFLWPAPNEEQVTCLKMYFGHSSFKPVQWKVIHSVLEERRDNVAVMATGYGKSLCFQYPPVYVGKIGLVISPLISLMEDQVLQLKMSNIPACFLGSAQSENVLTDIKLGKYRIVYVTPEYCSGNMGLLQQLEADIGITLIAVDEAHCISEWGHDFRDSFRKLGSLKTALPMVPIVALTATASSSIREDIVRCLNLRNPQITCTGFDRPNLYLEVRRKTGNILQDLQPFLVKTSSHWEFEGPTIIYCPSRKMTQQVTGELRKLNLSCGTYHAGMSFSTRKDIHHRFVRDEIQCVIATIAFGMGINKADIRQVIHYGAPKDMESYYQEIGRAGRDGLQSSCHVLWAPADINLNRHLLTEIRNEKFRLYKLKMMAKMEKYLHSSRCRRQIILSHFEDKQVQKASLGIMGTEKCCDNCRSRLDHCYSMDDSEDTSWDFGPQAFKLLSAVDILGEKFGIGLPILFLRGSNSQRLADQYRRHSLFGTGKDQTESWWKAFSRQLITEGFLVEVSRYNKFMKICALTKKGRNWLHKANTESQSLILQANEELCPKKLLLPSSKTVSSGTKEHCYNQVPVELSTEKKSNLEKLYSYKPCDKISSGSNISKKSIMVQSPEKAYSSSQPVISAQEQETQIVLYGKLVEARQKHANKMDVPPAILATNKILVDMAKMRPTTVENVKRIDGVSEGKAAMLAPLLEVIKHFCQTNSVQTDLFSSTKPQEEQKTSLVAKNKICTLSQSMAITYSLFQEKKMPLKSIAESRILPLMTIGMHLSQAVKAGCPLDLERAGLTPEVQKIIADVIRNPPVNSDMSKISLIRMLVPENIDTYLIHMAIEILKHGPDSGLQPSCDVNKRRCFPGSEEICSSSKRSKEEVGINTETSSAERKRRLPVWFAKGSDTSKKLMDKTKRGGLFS
Source text: Inhibition of DNA repair is proposed as a strategy for combating cancer. Synthetic lethality is an approach that exploits preexisting DNA repair deficiencies in certain tumors to develop inhibitors of DNA repair pathways that compensate for the tumor-associated DNA repair deficiency. Because helicases play critical roles in the DNA damage response and in DNA repair, particularly in actively dividing and replicating cells, characterization of synthetic lethal relationships of DNA helicases may be of value in developing improved anticancer treatment strategies; moreover, small molecules that specifically target a given DNA helicase may be useful for understanding its role in cellular nucleic acid metabolism. The goal of this project is to identify small molecule, non-covalent chemical inhibitors of the Werner syndrome (WS) helicase (WRN), which plays an important role in cell proliferation, the replication stress response, and DNA repair. […] The WRN gene product that is defective in the chromosomal instability disorder has DNA helicase and exonuclease activities and interacts with a number of nuclear proteins to maintain genomic stability. We will employ an optimized high-throughput screening assay that utilizes a fluorescence intensity modulation scheme with a fluorophore and quencher positioned near one another within a duplex deoxyoligonucleotide that contains a single forked structure. After a high-throughput screen of the ~350,000-member Molecular Libraries Small Molecule Repository (MLSMR) collection, followed by data analysis and hit selection, a panel of confirmatory, as well as secondary and ternary, assays will be employed to identify high-confidence WRN inhibitors. Structure-activity relationships will be investigated for the top candidate inhibitor series through medchem expansion. These are the results of the primary screening campaign against the MLSMR. NIH Chemical Genomics Center [NCGC] NIH Molecular Libraries Probe Centers Network [MLPCN] MLPCN Grant: MH096530 Assay Submitter (PI): Robert Brosh, National Institute of Aging
Three muL of reagents (buffer in columns 3 and 4 as negative controls; WRN at 20 nM final concentration in columns 1 and 2 as positive controls; columns 5-48 as test reactions) will be dispensed into a 1536-well Greiner black plate via solenoid-valve based nanoliter dispensers. Compounds (23 nL each in columns 5-48) and control (23 nL each in column 2 as dose-response) will be transferred via a Kalypsys pintool equipped with a 1536-pin array. Plates will be incubated for 15 min at room temperature, and then 1 µL of substrate (100 nM forked duplex oligonucleotide and 2 mM ATP final concentrations) will be added to start reaction, and plate will be transferred into a ViewLux high-throughput CCD imager where reaction progress is measured in kinetic mode using standard red-fluorescence optics (excitation filter 525 nm, emission filter 598 nm).
% is set by controls: 0 for no effect and ±100 for the full control effect; potency is the fitted concentration of half-maximal effect.
Note: nearly all actives have a fitted effect of over 55% in size.

Structure (SMILES) | Potency | activity change, negative = inhibition
CC1(C)C(c2ccccc2)=NC(c2cccnc2)=[N+]1[O-] | 50.1 µM (active) | 
CC(=O)C1(O)CCC2C3CCC4=C(Cl)C(=O)CCC4(C)C3CCC21C (stereo not given) |  | 0.713%
O=c1[nH]c(=S)[nH]c(O)c1/C=C1\C=Nc2ccccc21 | 50.1 µM (active) | 
COc1ccc(N2C(=O)/C(=C/c3ccco3)C(=O)NC2=S)cc1 | 17.8 µM (active) | 
O=c1[nH]c(O)c(C=Nc2cc(F)cc(F)c2)c(=O)[nH]1 |  | 2.85%
CCOP(=O)(OCC)C(NC(=O)c1ccc(C)cc1)C(Cl)(Cl)Cl (stereo not given) |  | 13.7%
CCOc1ccc(-c2cc(C)[n+](CCN(CC)CC)c(-c3ccc(OCC)cc3)c2)cc1 |  | -8.79%
O=C(CN1CCCC1=O)NCCc1ccccc1 |  | 0.395%
Cc1cccc(N2C(=O)NC(=O)/C(=C\c3cnn(-c4ccccc4)c3)C2=O)c1 | 50.1 µM (active) | 
O=c1c2ccccc2nc(CBr)n1-c1ccc(Cl)cc1 |  | 11.3%
CC(=O)N1CN2CN(C(C)=O)CC(C(=O)c3ccc(Br)cc3)(C2)C1 |  | -1.58%
O=C1NC(=O)N(Cc2ccco2)C(=O)/C1=C\c1ccc(-c2ccc(F)cc2)o1 | 31.6 µM (active) | 
Clc1cccc(Cl)c1Cl |  | -11.3%
O=c1[nH]c2ccccc2n1C1CCN(C(c2ccccc2)c2nnnn2Cc2ccccc2)CC1 (stereo not given) |  | -7.52%
O=C1N=c2ccccc2=C/C1=C\c1c(O)[nH]c(=S)[nH]c1=O |  | -30.7%
COc1ccc(S(=O)(=O)NCc2ccc(C(=O)N3CCC4(CC3)OCCO4)cc2)cc1 |  | 3.75%
O=C1NC(=O)N(c2ccc(F)cc2)C(=O)/C1=C/c1ccc2c(c1)CCCN2Cc1ccccc1 |  | -26.4% [at 57.1 µM]
COc1ccccc1N=Nc1c(O)[nH]c(=S)[nH]c1=O |  | -24.1%
CCOC(=O)[C@]12Cc3ccccc3[C@H]1N(C1CCCCC1)C(=O)c1cc(OC)ccc12 |  | -0.682%
Cc1ccc2c(c1)=C/C(=C\c1c(O)[nH]c(=O)[nH]c1=O)C(=O)N=2 | 39.8 µM (active) | 
COc1ccc(CCn2c(O)c(C=NCCCn3ccnc3)c(=O)[nH]c2=O)cc1OC |  | 6.66%
CC(C)(C)[C@]1(O)C[C@@H]2OC(=O)C[C@@]23C(=O)O[C@@H]2OC(=O)[C@H](O)[C@]213 |  | -2.59%
COC(=O)C[C@H]1CC[C@H]2NC[C@@H](O)COC[C@@H]2O1 |  | 2.11%
COc1ccc(-n2nnnc2C(c2cccc3ccccc23)N2CCC(n3c(=O)[nH]c4ccccc43)CC2)cc1 (stereo not given) |  | -2.03%
C=CCN1C(=O)NC(=O)/C(=C/c2ccc(OCC(=O)Nc3ccc(C)cc3)cc2)C1=O |  | -8.42%

Structure (SMILES) | Potency | activity change, negative = inhibition
CCOC(=O)[C@]12Cc3cc(OC)ccc3[C@H]1N(C(C)C)C(=O)c1ccccc12 |  | -1.64%
O=C(O)CCn1cc(C=C2C(=O)NC(=S)NC2=O)c(-c2cccc(Br)c2)n1 | 31.6 µM (active) | 
N#Cc1ccc(Cn2cc(C(=O)c3ccco3)c3ccccc32)cc1 |  | -15.2%
CN(C)CC1CCCCC1OC(=O)c1ccc(Cl)c(Cl)c1 (stereo not given) |  | 9.28%
CCCCCn1c(=O)c(C(=O)Nc2c(C)n(C)n(-c3ccccc3)c2=O)c(O)c2ccccc21 |  | -9.8%
COC(=O)C1=C(c2cccc(OCc3ccccc3)c2)C[C@@H]2CC[C@H]1N2C(=O)NNCc1ccccc1 |  | -8.99%
CCCCCCCCCCCCn1ccc(=N)cc1 |  | -5.13%
CSC1=NP(=S)(SC)N(C)c2nc3n(c21)CCC3 (stereo not given) |  | 7.66%
OCC#CC[N+]1(CC#Cc2ccccc2)CCCC1 |  | -12.6%
O=C(N/N=C/c1c(O)n(C2CC2)c(=S)[nH]c1=O)c1ccccc1 |  | -24%
COC(=O)CN(CCCl)P1(=O)OCCCN1CCCl (stereo not given) |  | 1.67%
O=C1NC(=O)N(c2ccccc2)C(=O)/C1=C/c1ccc([N+](=O)[O-])s1 | 28.2 µM (active) | 
CC(Cc1cccs1)NCc1ccc(Cl)cc1 (stereo not given) |  | -4.04%
O=C(Cc1ccc(Cl)cc1)NCCN1CCN(C(=O)Cc2ccc(Cl)cc2)CC1 |  | 5.8%
C=C(C)C1(CCCC)C(=O)NC(=S)NC1=O |  | 0.947%
Cc1c(C(=O)O)cccc1-n1c(C)cc(/C=C2\C(=O)NC(=O)N(c3ccc4c(c3)OCO4)C2=O)c1C |  | -16.1% [at 11.6 µM]
O=C1NC(=O)N(CCc2ccc(F)cc2)C(=O)/C1=C/C=C/c1ccccc1 |  | -13.3%
COc1ccccc1N=C1SCCCN1C |  | 3.59%
CC(Cc1ccccc1)NCCC(c1ccccc1)c1ccccc1 (stereo not given) |  | -1.92%
COc1ccc(-c2nc(CS(=O)CC(=O)N3CCC4(CC3)OCCO4)c(C)o2)cc1 (stereo not given) |  | -1.12%
COc1ccc(-c2nn(CCC#N)cc2C(=O)Nc2ccc(C(C)=O)cc2)cc1 |  | 1.6%
CC(C)(C)c1ccc(CN2C(=O)CN=C(c3ccccc3)c3ccccc32)cc1 |  | -15.4%
O=C(O)COc1ccccc1/C=C1\C(=O)NC(=O)N(CCC2=CCCCC2)C1=O | 39.8 µM (active) | 
O=C1CC(=O)N(Cc2ccccc2)C(=O)N1CCCCCCN1C(=O)CC(=O)N(Cc2ccccc2)C1=O | 28.2 µM (active) | 
CCCOC(=O)C1C2c3ccccc3C(c3ccccc32)C1C(=O)O (stereo not given) |  | -3.12%
